Experimental findings from PubChem BioAssay AID602382 (Sanford-Burnham Center for Chemical Genomics, 2012) are described below.

SMILES strings stand for the structures. The list shows a part of the results. Activity calls are given as the source filed them. No rule for the calls is given here.

What is called IC50 is the concentration needed to halve the response being measured.

The nature of the experiment: beacon detection-step fluorescence artefacts – biochemical, fluorescent molecular beacon, artefact control for DNMT1 inhibitor project, dose response (AID 602382). The following applies: spectral interference counter-screen. (Counterscreens check selectivity or assay interference.)
Consider `COc1ccc(Br)cc1/C=N/Nc1ccc(S(=O)(=O)Nc2ccccc2C(=O)O)cc1[N+](=O)[O-]`, for which the IC50 is > 99 µM (inactive).
For the molecule `O=C(CSc1nc2ccccc2c(=O)[nH]1)Nc1nc(-c2ccc(Br)cc2)cs1`, the IC50 is > 99 µM (inactive).
The figure for `COc1ccc(C(=O)/C=C/c2ccc(-c3ccccc3)cc2)cc1CSCC(=O)O` is > 99 µM (inactive); for `CCOC(=O)C(NC(=O)CC(C)C)(Nc1sc2c(c1C(N)=O)CCCC2)C(F)(F)F` (stereo not given) it is > 99 µM (inactive).
Turning to `NC(CSC(c1ccccc1)(c1ccccc1)c1ccc(-c2ccccc2)cc1)C(=O)O` (stereo not given), the IC50 was > 99 µM (inactive).
The figure for `Cc1ccccc1NC(=O)CN1C(=O)N/C(=C\c2cccn2-c2cccc(C(=O)O)c2)C1=O` is > 99 µM (inactive).
As for `Cc1ccc(/C=C/C(=O)Nc2ccc([N+](=O)[O-])c(NC(=O)/C=C/c3ccc(C)o3)c2)o1`, the IC50 is > 99 µM (inactive).
The figure for `O=C(Oc1ccc(-c2nc(-c3ccccn3)no2)cc1)c1ccccc1` is > 99 µM (inactive); for `O=C(COc1ccc(/C=N/NC(=O)c2ccc(O)cc2)cc1)Nc1ccc([N+](=O)[O-])cc1` it is > 99 µM (inactive); for `COc1ccc(Cc2nnc(NC(=O)Cc3cccs3)s2)cc1` it is > 99 µM (inactive).
